# Sampled rows, rich in hits. Any-hit rate of the full collection: about 1.6%.
# KCNQ2 block: KCNQ2 (rat) channel inhibition; O88943; CHO-K1 KCNQ2, FluxOR thallium flux, 20 min; stronger effect = lower value; B-score at 10 µM; 1.1% of 310,000 active; AID 2156;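 active = fluorescence ratio B-score at most minus 3 library SDs, with starting brightness B-score within 2 library SDs, cut at about -5.5 in these data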
# KCNQ2 pot: enhances the rat KCNQ2 potassium channel; O88943; CHO-K1 KCNQ2, FluxOR thallium flux fluorescence; stronger effect = higher value; B-score at 10 µM; 0.54% of 310,000 active; AID 2239;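 active = fluorescence ratio B-score at least 3 SD of library B-scores, with initial fluorescence B-score within 3 of them, cut at about 5.3 in these data; same plate scores as AID 2156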;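 also: B-score of peak minus minimum over baseline fluorescence ratio after K+ and Tl+ stimulus; positive B-score means potentiation of KCNQ2 with more thallium influx and brighter signal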
# Numbers stand for hits; 0 = inactive; - = not tested or not shown.
SMILES,KCNQ2 block,KCNQ2 pot
C=CSc1sc(Cl)c(N2CCOCC2)c1[N+](=O)[O-],0,-
CCN(c1ccc(OC)cc1)S(=O)(=O)N1CCCC(C(=O)NCc2cccc(C)c2)C1 (stereo not drawn),-6.4,0
CCOc1ccccc1CNc1nnnn1C,0,0
COc1cc2ccccc2cc1C(=O)NCC(c1cccs1)N(C)C (stereo not drawn),0,0
CCOc1ccc(C2=NNC(c3cccs3)=Nc3ccc(OC)cc32)cc1,-5.6,0
O=C(/C=C/c1ccccc1Cl)c1ccc(O)cc1,0,-
CC(Oc1ccc(F)cc1)C(=O)Nc1cc(S(=O)(=O)N2CCOCC2)ccc1N1CCCC1 (stereo not drawn),0,0
Cc1ccc(N(CC2CO2)S(=O)(=O)c2ccc([N+](=O)[O-])cc2)cc1 (stereo not drawn),-6.8,0
O=S(=O)(c1ccc(Cl)cc1)N1CCN=C1SCc1cccc(Cl)c1,0,-
Cc1nc(-c2ccc(F)cc2)c(CC(=O)Nc2ccc(C)c(S(=O)(=O)N3CCOCC3)c2)s1,0,-
CN(CCc1ccccc1)C1CCCN(S(=O)(=O)CC(F)(F)F)C1 (stereo not drawn),0,0
Cc1cc(C)n(CC(O)COc2ccccc2C(=O)Nc2ccccc2)n1 (stereo not drawn),-6.6,0
CCOCCCNC(=O)c1ccc(OC2CCN(C(C)=O)CC2)c(OC)c1,0,0
O=C(c1cc(-c2cccnc2)nc2ccccc12)N1CCCc2ccccc21,0,-
CC(=O)N1CCN(c2ccccc2NC(=O)COc2cc(C)ccc2C(C)C)CC1,-7.8,0
Brc1ccc(C=Nc2ccc3c(c2)OCCOCCOCCO3)s1,0,0
COC(=O)c1ccc(/C=N/N2CCN(Cc3ccc(C)cc3C)CC2)cc1,-7.8,0
NC(N)=N/N=C/c1ccc(OCc2ccccc2Cl)cc1,-6.2,0
CCCSC1=C(C#N)C(c2cccs2)C(C(=O)Nc2ccccc2)=C(C)N1 (stereo not drawn),-8.8,0
O=C(NCCNCc1ccc(F)cc1)c1ccco1,0,0
CC1(C)OC2OC(C(=O)N/N=C/c3ccccc3F)C3OC(C)(C)OC3C2O1 (stereo not drawn),0,0
Cc1cc(C)nc(SCc2nnc(SCc3ccc([N+](=O)[O-])cc3)n2Cc2ccco2)n1,-5.8,0
CCC(C)(C)n1nnnc1C(c1cccc(C#N)c1)N1CCN(c2cc(C)ccc2C)CC1 (stereo not drawn),-5.8,0
CCC(C)N(C(=O)COC(=O)c1ccccc1SCC(=O)N1CCCC1)C1CCS(=O)(=O)C1 (stereo not drawn),0,-
O=[N+]([O-])c1ccc(/C=N/Nc2nc(N3CCCCC3)nc(N3CCCCC3)n2)cc1,0,-
SMILES,KCNQ2 block,KCNQ2 pot
CCc1ccc2c(c1)C1(C(=O)N2)N2CCCC2C(C(=O)c2ccc3ccccc3c2)C12C(=O)Nc1ccccc12 (stereo not drawn),0,0
COc1ccc(C)cc1NC(=O)C(=O)NNC(=O)COc1ccc(Cl)cc1,0,11
CC(C)(C)C(=O)c1no[n+]([O-])c1/C(=N/O)C(C)(C)C,-7,0
CC(=O)C(C(C)=O)c1c(Cl)c(O)c(O)c2c(C(=O)c3ccccc3)coc12,-7.3,0
Cc1ccc2c(c1)N(C(=O)CCC(=O)NCc1cccc(Br)c1)CC(C)O2 (stereo not drawn),-7,0
CCC1CCCCN1CCCNC(=O)CSc1nc2nc(C)c(Cc3ccc(C)cc3)c(C)n2n1 (stereo not drawn),0,0
O=C(Nc1cccnc1)c1ccc(-c2cc(Cl)ccc2Cl)o1,0,0
Cn1cnc2c(=O)sc3ccccc3c21,0,0
CN(C)c1cccc2c1c(NC(=O)c1ccc(Cl)cc1)nn2C,0,0
COc1ccc(/C=C(/NC(=O)c2ccccc2)C(=O)NCc2ccco2)cc1,0,0
Cn1nccc1C(=O)NC1CCN(Cc2ccccc2)CC1,0,-
CCC(=O)OCCNc1cc(Sc2nc3ccccc3s2)c2nonc2c1[N+](=O)[O-],-7.5,0
Cc1ccc(S(=O)(=O)N2CCC(C(=O)NNC(=O)c3cccnc3)CC2)cc1,0,-
O=C(CCc1nc2ccccc2[nH]1)Nc1ccc(F)cc1,0,-
COc1cccc(C(=O)NCC(c2ccco2)N2CCc3ccccc3C2)c1 (stereo not drawn),0,-
C=CCn1c(COc2ccc(Cl)cc2)nnc1SCC(=O)N/N=C/c1cccc(O)c1,0,0
C=CCC1(C#N)C(SC)=NC2=C(C(=O)CC(C)(C)C2)C1c1ccc(Br)cc1 (stereo not drawn),-6.57,0
CCOc1ccc(CNC(=O)CCc2cn(Cc3ccccc3)c3ccccc23)cc1,0,0
COc1ccc(CCN=C(C)C2=C(O)C(c3ccccc3)OC2=O)cc1OC (stereo not drawn),0,0
CCNc1ccc(S(=O)(=O)N(C)C)cc1NCC(=O)Nc1ccccc1Cl,0,-
c1cnc(SCCOc2cccc3ccccc23)nc1,0,-
Cc1ccc(NC(=O)c2sc3ncn(CC(=O)N4CCOCC4)c(=O)c3c2C)c(Br)c1,0,-
O=C(Nc1ccccc1)C1=C[C@H](c2csc3ccccc23)C[C@H](OCc2ccc(CO)cc2)O1,-5.7,0
C=CCSC1=N/C(=C\c2cc(OCC)c(OC(C)=O)c([N+](=O)[O-])c2)C(=O)S1,0,7.1
COc1ccc2nc(SCc3ccccc3C)nc(C)c2c1,0,-
SMILES,KCNQ2 block,KCNQ2 pot
COc1cccc(-n2ccn(CC(=O)NCCc3ccccc3)c(=O)c2=O)c1,0,0
O=C(NCCC(=O)N1CCC2(CC1)NCCc1[nH]cnc12)c1cccc(Br)c1,0,0
CSc1nc(O)c(C(c2cccc([N+](=O)[O-])c2)c2c(O)nc(SC)[nH]c2=O)c(=O)[nH]1,0,-
N#C/C(=C\c1cc(Br)ccc1F)C(=O)NC1CC1,-6.1,0
Cc1ccc(Sc2c(C=O)c3ccccc3n2C)cc1,0,0
CC1Oc2ccccc2C=C1/C=N/Nc1ccc(C(=O)O)cc1 (stereo not drawn),0,0
CC1(c2nnc(-c3cccc(Cl)c3)o2)CC(c2c(Cl)cccc2Cl)=NO1 (stereo not drawn),-5.6,0
CN(C)c1ccc(-c2c(-c3ccc4c(c3)OCO4)noc2-c2ccsc2)cn1,-5.88,0
Cc1ccc(S(=O)(=O)NC2c3cccc4cccc(c34)C2Sc2n[nH]c(N)n2)cc1 (stereo not drawn),0,-
CCOC(=O)N(NC(=O)C(O)(c1ccccc1)c1ccccc1)c1ccccc1,-6.1,0
Cc1cc(C(=O)NNC(=O)c2ccc(C(F)(F)F)cc2)no1,0,0
CCC(=O)OCC(=O)Nc1ccc(OC)cc1[N+](=O)[O-],0,-
Cc1ccc(C(=O)OCC(=O)Nc2cccc(S(=O)(=O)NC3=NCCCCC3)c2)c(C)c1,0,0
COC1(OC)C(/C=C/c2ccc(C)cc2)C(C#N)(C#N)C1(OC)OC (stereo not drawn),-7.47,0
CCN(CC)c1ccc(/C=C/C(=O)c2cccnc2)cc1,0,-
CCOc1ccccc1Nc1cc(C)c2cccc(C)c2n1,-5.8,0
COc1ccc(C2=Nc3ccc(Br)cc3C(c3ccccc3)N2CC(=O)NN)cc1 (stereo not drawn),0,7.8
COC(=O)Cn1ncc(N(C)Cc2ccccc2)c(Cl)c1=O,0,0
Oc1oc(-c2cccc3ccccc23)nc1/C=N/c1nccs1,0,9.4
Cc1nn(C(C)(C)C)c(OC(=O)c2ccc3c(c2)OCO3)c1Sc1ccccc1,0,-
Cc1cccc(/C=C2\Sc3ccc(C(=O)N4CCC(C)CC4)cc3N(C)C2=O)c1,-6.5,0
CC(=O)Nc1ccc(S(=O)(=O)N(Cc2ccccc2)c2ccccn2)cc1,0,-
CCn1nc(C(=O)Nc2ccc3nc(C)sc3c2)c2ccccc2c1=O,0,0
Brc1ccc(-c2noc(COc3ccc4c(c3)CCC4)n2)o1,0,-
COc1ccc(-c2cc(C(=O)N3CCCC3)c3ccccc3n2)cc1,0,-
O=C(NC1CCCC1)C(c1cccnc1)N(C(=O)c1csnn1)c1ccccc1Cl (stereo not drawn),0,0

# Screening results deposited in PubChem by Johns Hopkins Ion Channel Center.
